Only some compounds are listed: those with a hit (about 27% of all), similar ones and a draw of the others.
Cav32 inh – Cav3.2 calcium influx blockers – cell-based, Fluo-4 calcium fluorescence, FDSS, MLSMR library, primary screen. Voltage-dependent T-type calcium channel subunit alpha-1H (Homo sapiens), O95180. Cav3.2-expressing cells; stronger effect = lower value. B-score at 10 µM. 4% of 100,000 active. AID 449739, 2010;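 active means single-dose well whose peak fluorescence ratio is a statistical outlier from its plate by either plate-standardised score or position-corrected B-score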
CYP2C19 inh – blockers of cytochrome P450 2C19 activity – biochemical, luminescence, ADME assay, primary screen. P33261. CYP2C19 Supersomes, luciferin-H EGE luminescence, 30 min. inhibition, % at 5 µM. 21% of 96,000 active. AID 778, 2007;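 active means CYP2C19 inhibition above a set limit at 5 µM in the primary screen, cut at about 50% in these data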
Pyk2 oligo antag – antagonists of Pyk2 self-association, primary screen, Q293 cells, FERM NanoBiT luminescence, HTS; z-score (the deposit names both 25 µM and 10 µM); Protein-tyrosine kinase 2-beta (Homo sapiens), Q14289; 0.83% of 99,000 active; stronger effect = lower value; AID 1347419, 2020;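 active means Z-score of -3 or lower, scaled per plate to the spread of control and sample wells; inactive means z-score above -3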;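 further: negative z-score means lost luminescence so less FERM oligomerization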
CYP2C9 inh – blockers of cytochrome P450 2C9 activity – biochemical, luminescence, ADME assay, primary screen; CYP2C9 Supersomes, luciferin-H conversion; inhibition, % at 5 µM; P11712; AID 777, 2007; 20% of 96,000 active;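 active means blocking of liver enzyme CYP2C9 beyond about 50% at 5 µM, limit read from the data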
Target sequence (P11712 whole entry, looked up): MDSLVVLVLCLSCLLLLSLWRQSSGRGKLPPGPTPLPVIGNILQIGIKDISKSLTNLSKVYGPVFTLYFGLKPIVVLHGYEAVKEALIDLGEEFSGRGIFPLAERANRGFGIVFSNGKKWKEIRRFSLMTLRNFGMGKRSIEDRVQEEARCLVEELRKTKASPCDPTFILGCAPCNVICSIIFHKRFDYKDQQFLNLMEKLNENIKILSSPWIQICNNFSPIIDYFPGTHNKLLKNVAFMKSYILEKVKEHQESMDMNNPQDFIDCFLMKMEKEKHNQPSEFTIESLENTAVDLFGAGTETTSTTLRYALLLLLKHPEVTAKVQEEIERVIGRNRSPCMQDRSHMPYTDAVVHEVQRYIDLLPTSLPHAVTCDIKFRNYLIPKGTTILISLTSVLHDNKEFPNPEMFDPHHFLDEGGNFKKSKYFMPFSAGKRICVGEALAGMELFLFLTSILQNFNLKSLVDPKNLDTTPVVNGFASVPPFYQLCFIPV
CYP2C9 activ – human CYP2C9 activators, primary screen, biochemical, luminescence | recombinant CYP2C9, luciferin-H conversion; stronger effect = higher value; factor 1 = untreated enzyme, 0 = blocked | activation factor at 5 µM | 1.4% of 96,000 active;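 active means activation factor of 2 or more for CYP2C9 at a 5 µM dose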
CYP2C19 activ – human CYP2C19 activators, primary screen, biochemical, luminescence | Cytochrome P450 2C19 (Homo sapiens), P33261 | recombinant CYP2C19, luciferin-H EGE luminescence; stronger effect = higher value; 0 = fully inhibited enzyme, 1 = untreated enzyme | activation factor at 5 µM | 96,000 tested, under 10 active | AID 1025, 2008;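 active means activation factor of at least 2 at 5 µM in the primary screen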
Large screens that a line does not name were inactive.

N#CC1=C(N)S[C@H](C(=O)C23CC4CC(CC(C4)C2)C3)[C@H]1c1ccncc1	CYP2C19 inh 66.5
COCCNC(=O)CN(C(=O)CCC(=O)Nc1ccccn1)c1ccc(F)c(Cl)c1	none
Cn1cc(SCC(=O)Nc2nc3ccccc3s2)c2ccccc21	none
C=CCn1c(CCNC(=O)c2cccs2)nnc1SCC(=O)c1ccc(Cl)cc1	CYP2C19 inh 78, CYP2C9 inh 79
COCCN1Cc2cccc(C(=O)N3CCN(c4cc(C)ccc4C)CC3)c2C1=O	CYP2C19 inh 74.6, CYP2C9 inh 70.6 (no result: Pyk2 oligo antag)
Cc1ccc(N2C(=O)[C@@H]3[C@H](C2=O)[C@H]2C=CC=NN2[C@@H]3C(=O)Nc2ccc(Cl)cc2)cc1	none
CCn1c(SCC(=O)N2CCOCC2)nc(O)cc1=O	none (no result: Pyk2 oligo antag)
Cc1ccc(CN(c2ccc(C(=O)NCc3ccccn3)cc2)S(C)(=O)=O)cc1	none
CN(C)CCCN1C(=O)c2oc3ccccc3c(=O)c2C1c1cccs1 (centres undefined)	none
CCSc1nnc([C@H](Cc2ccccc2)NC(=O)OC(C)(C)C)o1	none
Cc1ccc(/C(N)=N/OC(=O)C23CC4CC(CC(C4)C2)C3)cc1	none
COc1ccccc1N(CC(=O)Nc1ccc2c(c1)OCO2)S(=O)(=O)c1ccccc1	CYP2C19 inh 80.2, CYP2C9 inh 100.3
COc1cccc(-c2cc(C(F)(F)F)n3ncc(C(=O)NCC4CCCO4)c3n2)c1 (centres undefined)	CYP2C9 inh 54.8
O=C(Nc1ccccc1)c1nnn(Cc2ccccc2)c1NC(=O)C(F)(F)F	Cav32 inh -8.4, CYP2C19 inh 56.9, CYP2C9 inh 86.4
O=C1Nc2ccccc2C(O)(C(=O)NC2CC2)N1c1ccc(Cl)c(Cl)c1 (centres undefined)	none
C[C@H]1CCC[C@@]2(O[C@H](CCO)C[C@@H](O)[C@@H]2O)O1	none (no result: CYP2C19 inh, Pyk2 oligo antag, CYP2C9 inh, CYP2C9 activ, CYP2C19 activ)
O=C1c2ccccc2C(=O)N1CCSC(=S)N1CCOCC1	CYP2C19 inh 54.6
CCn1ncc(/C=N/N=C2\CCC3C4CCc5cc(O)ccc5C4CCC23C)c1C (centres undefined)	CYP2C9 inh 80
Clc1ccccc1OCCCCn1ccnc1	CYP2C19 inh 100.0, CYP2C9 inh 96.1
CCOc1ccc(CNc2nc3ccccc3n2CCN2CCOCC2)cc1	none (no result: CYP2C19 inh, CYP2C9 inh, CYP2C9 activ, CYP2C19 activ)
CN(CC1CCCO1)S(=O)(=O)c1ccc(C(=O)Nc2nc(-c3ccccn3)cs2)cc1 (centres undefined)	none (no result: Pyk2 oligo antag)
CCn1c2ccccc2c2cc(C3C(C#N)=C(N)Oc4n[nH]c(COC)c43)ccc21 (centres undefined)	CYP2C9 inh 59
CC(C)(C)c1ccc(C2CC2C(=O)N/N=C\c2cc3ccccc3nc2Cl)cc1 (centres undefined)	CYP2C9 inh 61.8
CC/C(=N\NC(=O)c1ccc(-c2ccccc2)cc1)C12CC3CC(CC(C3)C1)C2	CYP2C19 inh 67.1
CCCNC(=O)c1ccccc1NC(=O)CN(c1ccccc1OCC)S(C)(=O)=O	CYP2C9 inh 58
O=C(CN1C(=O)C2(OCCO2)c2ccccc21)c1ccc(Br)cc1	Cav32 inh -5.5
Cc1occc1-c1nnc(SCC(=O)c2ccc(Cl)cc2)n1C	CYP2C19 inh 85
COc1ccc(OCc2nnc3n2N=C(c2ccc(Br)cc2)CS3)cc1	none (no result: Pyk2 oligo antag)
NC(=O)c1ccsc1NC(=O)C1CCCN1S(=O)(=O)c1ccc(Cl)cc1 (centres undefined)	CYP2C19 inh 60.9, CYP2C9 inh 77.9
COc1cccc(NC(=O)CSc2nc3ccccc3cc2Cc2ccccc2)c1	Cav32 inh -4, CYP2C19 inh 94, CYP2C9 inh 68
CC(=O)Nc1ccc(S(=O)(=O)NCCc2ccc(F)cc2)cc1	CYP2C19 inh 58
Cc1cccc(OCC(=O)N/N=C/c2cc([N+](=O)[O-])ccc2N2CCOCC2)c1	none (no result: Cav32 inh, CYP2C19 inh, CYP2C9 inh, CYP2C9 activ, CYP2C19 activ)
CCOc1ccc(C2=Nn3c(nnc3-c3ccccn3)SC2)cc1	none
O=C(Nc1nc(COc2ccccc2)cs1)C1CCC1	none (no result: CYP2C19 inh, CYP2C9 inh, CYP2C9 activ, CYP2C19 activ)
O=C(CNS(=O)(=O)c1ccc(Br)s1)Nc1ccc2c(c1)OCCO2	CYP2C9 inh 75.0
